From PubChem BioAssay
Hits are enriched below; roughly 0.5% of the tested compounds scored in any of these assays.
phage Ecoli inh: E. coli growth loss with phage present | growth absorbance | inhibition, % at 11.9 µM | hit rate 0.26% among 360,000 | AID 651602; in the data active = inhibition above about 11%
E coli growth-1: E. coli growth inhibition; Escherichia coli growth, OD600, 23 h; active compounds read low; OD600 absorbance (test concentration not listed); hit rate 0.21% among 330,000;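 active = OD600 absorbance below the run mean of sample wells minus 3.6 SD, in any replicate, cut at about 0.56 in these data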
AddAB inh: less growth of phage-infected E. coli with AddAB | hit rate 0.29% among 330,000 | inhibition, % at 11.9 µM | E. coli expressing H. pylori AddAB, absorbance growth; in the data active = inhibition above about 12%;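 note: 0% = vehicle wells of infected cells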
E coli growth-2: reduces bacterial viability in AddAB counter-screen | E. coli V3065 growth, OD600 absorbance, 18 h | inhibition, % at 11.9 µM | hit rate 0.27% among 330,000 | AID 449728;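 active = inhibition above the campaign's mean inhibition across all tested compounds plus 3 SD, cut at about 9.9% in these data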;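 note: uninfected addAB+ strain grown without phage in ampicillin broth; 0% = DMSO wells and 100% = ciprofloxacin 0.95 µg/ml wells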
Tat export inh: blocks Tat-dependent protein export in E. coli. inhibition, % at 10 µM. E. coli MC4100 TorA-mCherry Tat export, fluorescence. AID 488895. hit rate 0.036% among 340,000;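 active = mean replicate inhibition at least 50% and at least half of replicates individually reaching 50%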;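 note: exported cargo escapes ClpAP degradation while cytoplasmic cargo is degraded and loses fluorescence; 0% = median of neutral control wells and 100% = median of NaSCN control wells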
AddAB confirm: confirmation screen: growth loss of phage-infected E. coli expressing H. pylori AddAB | shares compounds with AddAB inh | hit rate 64% among 880 | inhibition, % at 11.9 µM | AID 488942 | E. coli V3065 expressing H. pylori AddAB, T4 phage, OD; T4 phage with gene 2 nonsense mutations;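 active = mean inhibition above a set limit taken from the earlier primary screen, cut at about 13% in these data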;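 note: higher means less bacterial growth since AddAB block lets phage replicate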
RecBCD counter: counter-screen: growth loss of RecBCD+ E. coli with mutant T4 phage. shares compounds with AddAB inh. E. coli V66 + mutant T4 phage, OD growth. inhibition, % at 11.9 µM. hit rate 73% among 880;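 active = mean inhibition above the mean of solvent-only control wells plus 3 SD, cut at about 4% in these data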;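 note: optical density read after an 18 h incubation at 37 °C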
bact viab count: counter-screen for AddAB inhibitors: inhibitors of bacterial viability | absorbance (AddAB counterscreen) | hit rate 35% among 880 | shares compounds with AddAB inh | inhibition, % at 11.9 µM; in the data active = inhibition above about 25%
RecBCD conf: confirmation: growth loss of phage-infected RecBCD+ E. coli (RecBCD inhibitor screen); shares compounds with phage Ecoli inh; E. coli V66 + T4 2- phage, growth OD; inhibition, % at 11.9 µM; hit rate 45% among 890;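 active = mean inhibition over triplicates exceeding the hit threshold derived in the original primary screen, cut at about 11% in these data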
Ecoli viability: bacterial viability inhibition counter-screen for RecBCD; shares compounds with phage Ecoli inh; AID 651983; inhibition, % at 11.9 µM; hit rate 29% among 890; E. coli viability, absorbance (OD) growth; in the data active = inhibition above about 20%;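 note: E. coli strain V66 grown with compound alone and no phage infection; 0% = bacteria with DMSO vehicle only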
AddAB phage OD: growth loss of phage-infected AddAB E. coli, RecBCD counter-screen; inhibition, % at 11.9 µM; hit rate 45% among 890; shares compounds with phage Ecoli inh; E. coli expressing H. pylori AddAB + T4 phage, OD growth; gene 2 mutant T4, recBCD-deleted host; AID 651984;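 active = mean inhibition above the solvent-only control wells' mean plus 3 SD, cut at about 22% in these data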;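 note: higher means less bacterial growth from phage killing when AddAB is blocked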
An asterisk follows results filed as active; . = no result shown; + = active, no number; ! = a repeat was not active.

SMILES	phage Ecoli inh	E coli growth-1	AddAB inh	E coli growth-2	Tat export inh	RecBCD conf	Ecoli viability	AddAB phage OD	others
COC(=O)C1=C(c2ccc(F)cc2OCc2ccccc2)CC2CCC1N2C(=O)NCc1ccc(C(F)(F)F)cc1 (stereo not drawn)	.	0.71	.	.	.	.	.	.
CCc1nnc(NS(=O)(=O)c2ccc(N=Cc3c(O)n(-c4ccc(Cl)cc4)c(=O)[nH]c3=O)cc2)s1	12.5*	0.607	9.1	8.4	-7.9	3.8	1.9	19.6
O=C1C=C2C=CC3C[C@]2(O1)C1CCCCN31 (stereo partly drawn)	.	0.684	.	.	.	.	.	.
CCCCCCC[n+]1ccc(-c2cc[n+](CCCCCCC)cc2)cc1	19.3*	0.539	31.4*	24.9*	-3.2	8.7	12.8	4.9	AddAB confirm=6.0;RecBCD counter=18.9*;bact viab count=10.0
CN(C)[C@@H]1C(=O)C(C(N)=O)=C(O)[C@@]2(O)C(=O)C3=C(O)c4c(O)cccc4[C@@](C)(O)[C@H]3[C@H](O)[C@@H]12	3.0	.	0.6	-1.0	6.1	.	.	.
COC(=O)C1=C(c2ccc(OC)c(OC)c2)CC2CCC1N2C(=O)N1CCC(C)CC1 (stereo not drawn)	.	0.728	.	.	.	.	.	.
N/C(=N\[N+](=O)[O-])N/N=C/c1ccc(O)cc1	1.8	.	0.9	1.1	0.4	.	.	.
Fc1ccc(CNC2CN3CCC2CC3)cc1 (stereo not drawn)	12.8*	0.693	-0.6	-0.9	-12.1	-4.8	-3.7	0.8
C[CH2][Hg][S]c1ccccc1C(=O)O	+	0.0605*	+	101.0*	-126.5	+	105.5*	+	AddAB confirm=+;RecBCD counter=+;bact viab count=98.4*
C[n+]1ccc(-c2cc[n+](C)cc2)cc1	21.5*	0.663	12.1	10.3*	-5.1	13.0*!	12.9	21.3*
COC(=O)C1=C(c2cccc(C#N)c2)CC2CCC1N2C(=O)NCCOc1ccccc1Cl (stereo not drawn)	.	0.692	.	.	.	.	.	.
COC(=O)C1=C(c2c(C)noc2C)CC2CCC1N2C(=O)NC1CCCCC1 (stereo not drawn)	.	0.703	.	.	.	.	.	.
Nc1nonc1C(=O)N/N=C/c1ccc([N+](=O)[O-])o1	18.4*	.	16.6*	8.5	-15.7	7.9	4.9	61.1*	AddAB confirm=98.5*;RecBCD counter=6.7*;bact viab count=15.8
CNS(=O)(=O)c1ccc(N=Cc2c(O)n(-c3ccc(C)cc3)c(=O)[nH]c2=O)cc1	0.1	0.698	1.3	1.0	-7.2	.	.	.
COC(=O)C1=COC(C)C2CN3CCC4(C(=O)Nc5ccccc54)C3CC12 (stereo not drawn)	11.2*	0.74	1.2	-2.3	3.4	-1.6	-0.4	2.0
COC12C(COC(N)=O)C3=C(C(=O)C(C)=C(N)C3=O)N1CC1C2N1C (stereo not drawn)	81.7*	0.0535*	94.2*	98.7*	80.4*	94.1*	94.2*	96.3*	AddAB confirm=97.5*;RecBCD counter=89.0*;bact viab count=98.7*
Oc1cc(Cl)ccc1Oc1ccc(Cl)cc1Cl	97.0*	0.046*	96.6*	97.7*	137.3*	98.8*	100.1*	99.0*
c1ccc2c[n+](CCCCCCCCCC[n+]3ccc4ccccc4c3)ccc2c1	7.9	.	.	.	.	.	.	.
COC(=O)C1=C(c2ccc(S(C)(=O)=O)cc2)CC2CCC1N2C(=O)NCc1ccccc1 (stereo not drawn)	.	0.677	.	.	.	.	.	.
COC(=O)C1=C(c2ccc3ccccc3c2)CC2CCC1N2C(=O)N1CCCCC1 (stereo not drawn)	.	0.675	.	.	.	.	.	.
